Results: PubChem BioAssay (Tox21)
Results filed as inconclusive are left out. A call without a number means that no potency is given here. Activity calls are given as the source filed them. The call rests on the fitted dose curve.

assay: p53 small molecule agonists, cell-based qHTS assay with human liver microsomes: qHTS cell viability counter screen (AID 1963579); details: p53RE-bla HCT-116 viability, ATP luminescence, 16 h, HLM; series mostly up to 66 µM; further: nearly all actives have a fitted effect of over 45% in size
Method in brief: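 HLM-supplemented (0.5 mg/mL final) and NADPH-supplemented (0.5 mg/mL final) p53RE-bla cultures, 4,000 cells per well, were dosed with compounds in DMSO for 16 h at 37 C; luminescent ATP detection (CellTiter-Glo, 30 min, room temperature) quantified surviving cells.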

Structure (SMILES)	Potency
CCOC=C(C(=O)OCC)C(=O)OCC	inactive
CCC(=O)OCc1ccccc1	inactive
O=C1CC[C@H](C(=O)N2CCCCC2)N1	inactive
C=C1CC/C=C(\C)CC[C@@H]2[C@@H]1CC2(C)C	inactive
COc1cc(S(N)(=O)=O)cc(C(=O)O)c1OC	inactive
C1COCCO1	inactive
CC/C=C/CCO	inactive
CC(=O)N1CCN(c2ccc(O)cc2)CC1	inactive
Cc1ncc(CO)c(CN)c1O	inactive
CC(C)(C)c1ccc(CCC=O)cc1	inactive
CC1=C(O)C(=O)C(C)O1 (centres undefined)	inactive
CCOC(=O)[C@H](CCc1ccccc1)N[C@@H](C)C(=O)N1C(=O)N(C)C[C@H]1C(=O)O	inactive
CCCCCCCCCCCCCCCCCC(=O)OCC(CC)CCCC (centres undefined)	inactive
NC(=O)Cc1cccc2ccccc12	inactive
Cc1cnccn1	inactive
O=Cc1ccc(Cl)cc1	inactive
CCCCCCCCCCC	inactive
CCCCOC(=O)CCS	inactive
COc1cc(C(=S)N2CCOCC2)cc(OC)c1OC	inactive
CCCC(=O)Nc1ccc(O)c(C(C)=O)c1	inactive
COc1cc2c(Nc3ccc(Br)cc3F)ncnc2cc1OCC1CCN(C)CC1	inactive
CC(=O)c1ccc2c(c1)CCCC2	inactive
c1cnc2cc3c(cc2n1)C1CNCC3C1	inactive
O=Cc1ccc([N+](=O)[O-])cc1	inactive
CCC(=O)O[C@@H]1C[C@H]2CC[C@]1(C)C2(C)C	inactive
CCNc1nc(N)nc(Cl)n1	inactive
CN(C)CCCNCCC#N	inactive
O=C1CCN(c2ccccc2)N1	inactive
O=C(O)c1ccc(OCCN2CCCCC2)cc1	inactive
